From the supplement of paper PMC8877412
Where a name gives a salt, the structure may show the parent alone. ± gives the uncertainty stated by the source.

system: NCC-PMP1-C1; test: cell viability relative to DMSO control; higher = less growth inhibition; details: 10 µM; 72 h
Protocol: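 NCC-PMP1-C1 pseudomyxoma peritonei cells were seeded in 384-well plates coated with Matrigel and MEF (1e4 cells). Viability was read after 72 h by CCK-8 and expressed as % of the DMSO control, mean ± SD of duplicates.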

Compound | cell viability
N.N.[Cl][Pt][Cl] [Cisplatin] | 102 ± 3.3%
C/C=C(\C)C(=O)N[C@@H](c1ccccc1)[C@@H](O)C(=O)O[C@H]1C[C@@]2(O)[C@@H](OC(=O)c3ccccc3)[C@@H]3[C@]4(OC(C)=O)CO[C@@H]4C[C@H](O)[C@@]3(C)C(=O)[C@H](OC(C)=O)C(=C1C)C2(C)C [Cephalomannine] | 74.9 ± 6.8%
O=C1C2CCN(CC2)C1(CO)CO | 78.8 ± 3.1%
NCCCNCCSP(=O)(O)O [Amifostine] | 95.3 ± 16%
O=P1(NCCCl)OCCCN1CCCl (centres undefined) [Ifosfamide] | 106.5 ± 0.13%
CC[C@@]1(O)C(=O)OCc2c1cc1n(c2=O)Cc2cc3ccccc3nc2-1 [Camptothecin] | 82.2 ± 14%
C=CCN1CC[C@]23c4c5ccc(O)c4O[C@H]2C(=O)CC[C@@]3(O)[C@H]1C5 [Naloxone HCl] | 1.93 ± 1.3%
CC(=O)OC12COC1CC(O)C1(C)C(=O)C(O)C3=C(C)C(O)CC(O)(C(OC(=O)c4ccccc4)C21)C3(C)C (centres undefined) [10-Deacetylbaccatin-III] | 94.7 ± 12%
Cc1c(N)nc(C(CC(N)=O)NCC(N)C(N)=O)nc1C(=O)NC(C(=O)NC(C)C(O)C(C)C(=O)NC(C(=O)NCCc1nc(-c2nc(C(=O)NCCC[S+](C)C)cs2)cs1)C(C)O)C(O[C@@H]1O[C@@H](CO)[C@@H](O)[C@H](O)[C@@H]1O[C@H]1O[C@H](CO)[C@@H](O)[C@H](OC(N)=O)[C@@H]1O)c1cnc[nH]1 (some centres undefined) [Bleomycin Sulfate] | 80.5 ± 1.4%
C=C1C[C@@H]2[C@H](CC[C@]3(C)C(=O)CC[C@@H]23)[C@@]2(C)C=CC(=O)C=C12 [Exemestane] | 138 ± 5.7%
O=P1(N(CCCl)CCCl)NCCCO1 (centres undefined) [Cyclophosphamide Monohydrate] | 107 ± 9.1%
O=C(O)CCCc1ccc(N(CCCl)CCCl)cc1 [Chloroambucil] | 87 ± 20%
COCC1(CO)C(=O)C2CCN1CC2 (centres undefined) | 115 ± 8.3%
Cn1c(CCCC(=O)O)nc2cc(N(CCCl)CCCl)ccc21 [Bendamustine HCl] | 127 ± 6%
